MCF10A rereplic: DNA re-replication induction in MCF 10a cells. AID 624296. Potency, µM (doses to about 46.1 µM), hits mostly activators. MCF 10A DNA re-replication, Hoechst nuclear intensity, 48 h. 350,000 tested, 2.9% active; note: nearly all actives have a fitted effect of over 50% in size
SW480 rerep: DNA re-replication induction in SW480 cells; SW480 DNA re-replication, Hoechst DNA content imaging, 48 h; Potency, µM (highest dose often 46.1 µM), usual class: activators; 340,000 tested, 1.8% active; AID 624297; note: nearly all actives have a fitted effect of over 55% in size
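Readout is total intensity of Hoechst-stained nuclei, excited at 405 nm and collected at 500-530 nm. Compound treatment lasted 48 hr at 37 C in 5% CO2 before staining.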
ELG1 repair inh: blocks ELG1-dependent DNA repair in HEK293T cells. HEK293T ELG1-luciferase reporter, luminescence, 16 h; DNA damage induced by 5-fluorouridine. Potency, µM (titrated, usually from 46.1 µM), actives largely listed as inhibitors. 330,000 tested, 2.3% active. AID 504467; note: nearly all actives have a fitted effect of over 55% in size
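Cells (2,000 per well) received 5-fluorouridine plus test compound or DMSO and were incubated 16 hr at 37 °C, 5% CO2. Luciferase activity was read by luminescence 30 min after ONE-Glo addition; signal suppression marked inhibition of damage-induced ELG1 function.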
KB-V1 cytotox: kills drug-selected multidrug resistant KB-V1 cells; 400,000 tested, 3.4% active; Potency, µM (titrated, usually from 46.1 µM), most hits filed as cytotoxic; AID 1347076; KB-V1 MDR cells viability, CellTiter-Glo, 72 h; note: nearly all actives have a fitted effect of over 60% in size
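Drug-selected KB-V1 cells, grown in DMEM lacking phenol red with 10% FBS, receive compound titrations; after three days at 37 degrees C, surviving cell ATP is quantified by CellTiter-Glo luminescence and responses normalized and curve-fitted.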
KB-3-1 cytotox: kills parental KB-3-1 adenocarcinoma cells; KB-3-1 viability, CellTiter-Glo ATP luminescence, 72 h; Potency, µM (highest dose often 46.1 µM), hits mostly cytotoxic; 400,000 tested, 1.4% active; AID 1347075; note: nearly all actives have a fitted effect of over 60% in size
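Cytotoxicity in the drug-sensitive parental line KB-3-1 was scored as loss of CellTiter-Glo luminescence following 72 h incubation with compound. Values come from curve fitting of normalized concentration-response data.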
A number is an active result; 0 = inactive; ? = inconclusive; - = no result given; ! = not active in a repeat. Shown are actives, neighbours in structure and some others; about 8.1% of the full set was active somewhere. Calls come from the whole dose curve; as a rule, active = well fitted curve in the direction sought with a large enough effect; inconclusive = small, poorly fitted or top-dose-only effect, or another doubt; inactive = no such curve, though single readings can be large; an effect the other way counts as inactive or inconclusive.

SMILES	MCF10A rereplic	SW480 rerep	ELG1 repair inh	KB-V1 cytotox	KB-3-1 cytotox
O=C1/C(=C/c2cccc([N+](=O)[O-])c2)CCc2ccccc21	?	?	0	16µM	?
CC(Sc1ccccc1)C(=O)N1CCN(S(=O)(=O)c2ccc(Cl)cc2)CC1 (stereo not given)	0	0	0	?	0
CN(Cc1ccccc1)c1ccc(C(CC(N)=O)NC(=O)c2ccc(Br)cc2)cc1[N+](=O)[O-] (stereo not given)	0	0	?	0	?
O=C(c1cc2ccccc2oc1=O)N(Cc1ccco1)CC1CCCO1 (stereo not given)	0	0	0	11.6µM	0
CCc1cc(C(=O)NC2CCCc3c2cnn3-c2ccc(F)cc2F)no1 (stereo not given)	-	-	-	?	15µM
COc1ccc(NC(=O)COc2ccccc2C#N)c(S(=O)(=O)N2CCCCC2)c1	0	0	21µM	?	0
CC(C)(C)OC(=O)COc1cc(OCC(=O)OC(C)(C)C)c2c(=O)cc(-c3ccccc3)oc2c1	0	0	?	21µM	0
Cc1nc2ccn(Cc3ccccc3)c(=O)c2cc1C(=O)N1CCN(c2ccc(F)cc2)CC1	0	0	6.5µM	0	0
COC(=O)c1oc2ccc(OC)cc2c1N	0	0	?	0	0
COC(=O)c1ccc2cc(C)cc(C)c2n1	-	-	-	0	0
COc1ccc2c3c(n(C(=O)OC(C)(C)C)c2c1)C1CC=C(COC(C)=O)CN1CC3 (stereo not given)	-	-	-	?	0
Oc1ccc(Br)cc1C=Nc1ccc(Cl)cc1	0	0	?	0	0
O=C(COC(=O)c1c(Cl)cccc1Cl)Nc1ccccc1Br	?	0	?	18µM	0
CCCCc1nc2cc(C(=O)N3CCN(c4nc(C)cnc4C)CC3)ccc2o1	0	0	?	0	?
COc1ccc(CCNC(=O)C(=O)NCC2CCCN2S(=O)(=O)c2ccccc2)cc1 (stereo not given)	?	4.6µM	?	0	0
O=C(CSc1nc(-c2ccccc2)cs1)N1CCN(C(=O)c2ccco2)CC1	0	0	?	18µM	0
Cc1nn(C(=O)c2ccc(Cl)cc2)c(C)c1S(=O)(=O)N1CCOCC1	-	-	-	0	0
CCN(CC)CCNc1nc(-c2ccco2)c2c(c1C#N)CC(C)(C)OC2	0	0	0	?	0
CCOC(=O)c1c2c3c(cccc3n(C)c1=O)C(=O)c1ccccc1-2	0	0	?	20.6µM	?
COc1ccc(Cl)cc1NC(=O)CN(C)C(=O)c1cn2ccccc2n1	?	13µM	?	?	?
CC(C)(C)c1nc(SCC(=O)c2ccccc2)c2ccccc2n1	?	0	0	?	0
Cc1nc(-c2ccc(S(=O)(=O)N3CCN(c4cccc(C(F)(F)F)c4)CC3)cc2)co1	-	-	-	0	0
O=C(O)COc1ccccc1C(Nc1cccnc1)c1cc(Cl)c2cccnc2c1O (stereo not given)	9.2µM	0	0	0	0
COc1ccc(OC)c(CNS(=O)(=O)c2ccc3[nH]c4c(c3c2)CCCCC4)c1	-	-	-	21µM	?
O=C(c1ccc(S(=O)(=O)Nc2cccc(C(F)(F)F)c2)cc1)N1CCN(c2ccccc2O)CC1	?	0	0	21µM	?
SMILES	MCF10A rereplic	SW480 rerep	ELG1 repair inh	KB-V1 cytotox	KB-3-1 cytotox
CCCC(C)C(=O)Nc1nc(C)c(-c2csc(Nc3ccccc3OC)n2)s1 (stereo not given)	20.6µM	0	?	0	0
CCN(CC)c1ccc(NC(=O)C(NS(=O)(=O)c2cccs2)C(C)C)c(C)c1 (stereo not given)	-	-	-	0	0
COc1ccccc1CNC(=O)c1cc(-c2ccccc2C)n(CC2CC(c3cccc([N+](=O)[O-])c3)=NO2)n1 (stereo not given)	0	0	0	0	0
COc1ccc(C(=O)NC(=S)Nc2ccc(CN3CCOCC3)cc2)cc1	0	?	0	?	0
O=C(Nc1cc(S(=O)(=O)N2CCOCC2)ccc1N1CCCC1)c1ccc(Cl)cc1	0	0	0	0	0
Cc1cccn2c(=O)c3cc(C(=O)NC4CCCC4)c(=N)n(CCc4ccccc4)c3nc12	2.59µM	4.61µM	0	?	0
CC(=O)O[C@H]1C(=O)[C@@]2(C)[C@H]([C@H](OC(=O)c3ccccc3)[C@]3(O)C[C@H](OC(=O)[C@H](O)[C@@H](NC(=O)c4ccccc4)c4ccccc4)C(C)=C1C3(C)C)[C@]1(OC(C)=O)CO[C@@H]1C[C@@H]2O	?	2.6µM	0	13µM!	0.046µM!
CC(C)C(=O)N(Cc1cc2ccccc2[nH]c1=O)C(C)C	0	0	0	16µM	0

High-throughput results deposited in PubChem BioAssay by National Center for Advancing Translational Sciences (NCATS).
